HP1b chromo inh = blocks HP1-beta chromodomain binding to methylated histone tails. P83916. AlphaScreen HP1-beta / biotin-H3K9me3 peptide binding. Potency, µM (doses to about 114 µM), inactives show at the highest dose activity change, negative = inhibition, actives largely listed as inhibitors. 0.56% of 390,000 active. AID 540317; further: nearly all actives have a fitted effect of over 70% in size
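HP1-beta protein (50 nM final) preincubated 30 min at room temperature with biotinylated H3(1-18)K9me3 peptide (50 nM) in PBS pH 7.4, 0.01% Tween-20, then compound added for 30 min. AlphaScreen streptavidin donor/nickel chelate acceptor beads (10 ug/mL final), 30 min dark, luminescence read.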
BAZ2B block = blocks human BAZ2B. Q9UIF8. AlphaScreen BAZ2B-H3K14Ac peptide displacement. Potency, µM (series often up to 114 µM), inactives show top-dose activity change, negative = inhibition, usual class: inhibitors. 4.4% of 360,000 active. AID 504333; further: on the % scale 0 is the no-effect control and ±100 the full control effect; nearly all actives have a fitted effect of over 60% in size
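Compounds, titrated to a top concentration of 110 uM, were incubated 30 min at room temperature with preformed BAZ2B/acetyl-K14 H3 peptide complex (50 nM each). Proximity signal was measured by AlphaScreen after 20 min with beads.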
ALOX12 inh = ALOX12 (human) lipoxygenase inhibition | P18054 | purified 12hLO, xylenol orange hydroperoxide absorbance | Potency, µM (titrated, usually from 108 µM), for inactives: at the top dose activity change, negative = inhibition, hits mostly inhibitors | 1.1% of 580,000 active | AID 1671190; further: on the % scale 0 is the no-effect control and ±100 the full control effect
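Purified human 12hLO at 150 nM in 25 mM Hepes, 0.01% Triton X-100, pH 7.0, preincubated 15 min at room temperature with compound. Reaction started with 40 uM arachidonic acid, 30 min at room temperature. Hydroperoxide measured by Fe-xylenol orange, 573/405 nm absorbance ratio.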
Sfp inh = inhibitors of Bacillus subtilis Sfp phosphopantetheinyl transferase; Q9F4F7; Biochemical Sfp PPTase activity, qHTS; Potency, µM, for inactives: largest response in the series, negative = inhibition, actives largely listed as inhibitors; 3.5% of 310,000 active;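 further: the enzyme is Sfp with the accession as filed and its product quenches rhodamine fluorescence; 0% = enzyme reaction without inhibitor and -100% = no enzyme wells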
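Sfp 15 nM + cpd, 15 min RT; start w/ rhodamine-CoA 5 uM, BHQ-2-YbbR 12.5 uM (final); 50 mM Hepes pH 7.6, 10 mM MgCl2, 0.01% NP-40, 0.01% BSA; read 525/598 nm at 0 and 30 min.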
G9a block = blocks human histone lysine methyltransferase G9a. G9a H3K9 monomethylation, AlphaScreen, 2 h. Potency, µM (highest dose often 102 µM), for the others: top-dose activity, negative = inhibition, hits mostly inhibitors. 8.8% of 350,000 active; further: on the % scale 0 is the no-effect control and ±100 the full control effect; nearly all actives have a fitted effect of over 75% in size
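Using a bead-based AlphaScreen, monomethylated H3K9 product from 2 h room-temperature reactions (G9a 20 nM, peptide 500 nM, SAM 20 uM) was detected with 0.5 ug/mL rabbit anti-H3K9me1 antibody.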
JMJD2A Tudor inh = blocks the human JMJD2A Tudor domain | O75164 | AlphaScreen JMJD2A-Tudor / H3K4me3 peptide binding | Potency, µM (titrated, usually from 114 µM), without a hit: at the top dose activity change, negative = inhibition, actives largely listed as inhibitors | 4.4% of 390,000 active | AID 504339; further: on the % scale 0 is the no-effect control and ±100 the full control effect; nearly all actives have a fitted effect of over 50% in size
Target sequence (O75164 whole entry, looked up, the tested form may be a part): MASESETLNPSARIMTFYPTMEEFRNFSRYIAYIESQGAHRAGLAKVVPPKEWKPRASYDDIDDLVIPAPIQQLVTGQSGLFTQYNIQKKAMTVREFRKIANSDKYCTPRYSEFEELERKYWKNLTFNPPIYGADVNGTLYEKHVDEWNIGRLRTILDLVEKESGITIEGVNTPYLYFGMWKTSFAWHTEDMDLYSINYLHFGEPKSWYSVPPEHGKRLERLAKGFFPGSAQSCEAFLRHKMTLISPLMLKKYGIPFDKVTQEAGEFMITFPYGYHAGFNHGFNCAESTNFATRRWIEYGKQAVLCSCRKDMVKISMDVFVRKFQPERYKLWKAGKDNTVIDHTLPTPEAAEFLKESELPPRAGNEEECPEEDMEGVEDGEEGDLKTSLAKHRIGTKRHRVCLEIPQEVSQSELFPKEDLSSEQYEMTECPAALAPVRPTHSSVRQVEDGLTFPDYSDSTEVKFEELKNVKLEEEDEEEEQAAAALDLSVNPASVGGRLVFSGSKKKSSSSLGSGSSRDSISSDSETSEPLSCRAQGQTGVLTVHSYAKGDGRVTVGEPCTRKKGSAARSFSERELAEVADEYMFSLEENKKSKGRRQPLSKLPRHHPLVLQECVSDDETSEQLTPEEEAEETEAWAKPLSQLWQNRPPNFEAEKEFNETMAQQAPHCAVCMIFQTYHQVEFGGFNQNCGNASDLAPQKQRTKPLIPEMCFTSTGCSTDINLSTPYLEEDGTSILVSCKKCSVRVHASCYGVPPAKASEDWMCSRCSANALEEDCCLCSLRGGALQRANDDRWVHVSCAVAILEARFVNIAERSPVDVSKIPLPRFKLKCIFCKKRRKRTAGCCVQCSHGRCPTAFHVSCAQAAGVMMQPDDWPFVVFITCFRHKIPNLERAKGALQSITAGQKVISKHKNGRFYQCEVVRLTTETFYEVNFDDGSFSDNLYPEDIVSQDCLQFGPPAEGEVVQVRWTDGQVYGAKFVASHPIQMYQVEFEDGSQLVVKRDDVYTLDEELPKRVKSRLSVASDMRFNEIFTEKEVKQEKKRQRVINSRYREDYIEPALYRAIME
* = called active by the depositor; ? = inconclusive; . = not tested or not shown; [ ] = another dose, or the depositor's remark. Sampled rows, rich in hits. Any-hit rate of the full collection: about 8.7%. The call rests on the fitted dose curve; in most records, active means well fitted curve in the direction sought with a large enough effect; inconclusive means small, poorly fitted or top-dose-only effect, or another doubt; inactive means no such curve, though single readings can be large; an effect the other way counts as inactive or inconclusive. Potency means the concentration at half of the fitted maximal effect.

SMILES | HP1b chromo inh | BAZ2B block | ALOX12 inh | Sfp inh | G9a block | JMJD2A Tudor inh
COc1ccccc1NC(=O)C(C)Sc1ncnc2ccccc12 (stereo not drawn) | . | . | -1% | . | . | .
CCOc1ccc(NC(=O)c2cc3cc(OCC)ccc3n2C)cc1 | . | . | 57% | . | . | .
CCCCN(C)CCNC(=S)Nc1ccc2nc(N3CCN(CC)CC3)cc(C)c2c1 | -15% | -4% | -6% | 12% | 45µM* | -18%
CC(C)Cc1ccc(C(C)NC(=O)C2CCC2)cc1 (stereo not drawn) | . | . | -29% | . | . | .
CN(C(=S)Nc1ccc(SC(F)F)cc1)c1ccc(O)cc1 | 71µM* | ? | ? | 32µM* | 1.4µM* | ?
CCc1cccc(C)c1NC(=O)COC(=O)c1ccc(C2Nc3ccccc3S(=O)(=O)N2)cc1 (stereo not drawn) | . | . | -26% | . | . | .
O=S(=O)(c1ccc(-c2csc(=Nc3ccc(OC(F)(F)Cl)cc3)n2CCCO)cc1)N1CCCC1 | -27% | 89µM* | ? | . | 1µM* | ?
COC(=O)c1[nH]c2cc(OC)ccc2c1N=CN(C)C | 30% | -3% | 14% | -10% | 40µM* | -15%
CCCNC(=O)C(C)S(=O)(=O)Cc1cc(Cl)c2c(c1)OCO2 (stereo not drawn) | . | . | 8% | . | . | .
O=C(CSc1nnnn1C1CCCC1)c1ccc2ccccc2c1 | . | . | -6% | . | . | .
Cc1ccccc1C(=O)Oc1cc(-c2ccc3c(c2)OCO3)cc(=O)c2c(C)oc(C)c12 | 1% | ? | ? | . | 14µM* | -34%
Cc1ccc(C(=O)/C=C/c2ccccc2F)o1 | . | . | -4% | . | . | .
Oc1cccc2ccc(Nc3ccccn3)nc12 | 29% | 5µM* | ? | -5% | ? | 18µM*
COCCN1C(=O)CCC2(C(=O)NCCc3c[nH]c4ccccc34)CCCC=C12 (stereo not drawn) | . | . | 14% | . | . | .
Cn1cccc1-c1cc(C(=O)N2CCOCC2CC(=O)Nc2ccccc2)[nH]n1 (stereo not drawn) | . | . | -7% | . | . | .
Cc1cccc(C2C3=C(Nc4[nH]n(-c5ccccc5)c(=O)c42)c2ccccc2C3=O)c1 (stereo not drawn) | ? | 32µM* | 35µM* | -16% | 20µM* | 35µM*
CC(C)n1nc(C(=O)OCc2nc(N)nc(Nc3ccccc3)n2)c2ccccc2c1=O | . | . | -4% | . | . | .
Cc1cc(C)n2ncc(CN3CCCC3c3nc(-c4ccncc4)no3)c2n1 (stereo not drawn) | . | . | 50% | . | . | .
COc1ccc2[nH]c3c(N4CCc5ccccc5C4)ncnc3c2c1 | -18% | ? | ? | -13% | 45µM* | ?
O=C(COC(=O)c1cc2c(s1)CCC2)Nc1ccc(F)cc1 | 40µM* | 50µM* | ? | 28% | ? | 14µM*
CC(C)c1ccc(S(=O)(=O)Nc2ccc(N3CCOCC3)cc2)cc1 | -1% | 45µM* | ? | 9% | ? | -32%
C[C@@H](c1ccccc1)N1C(=O)[C@@H]2CN(C(=O)c3ccco3)CCN2C1=O | . | . | 17%[176 µM] | . | . | .
Cc1ccccc1Nc1c(-c2ccccn2)nc2c(C)cccn12 | ? | 14µM* | -10% | 6% | 45µM* | 40µM*
CCOc1ccc(N2CC(NC(=O)c3ccco3)CC2=O)cc1 (stereo not drawn) | 23% | 4% | -27% | . | 21%[59 µM] | 4%
O=C1CC(c2ccccc2)N(C(=O)C2CC2)CCCN(C(=O)Cc2c[nH]c3ccccc23)CCN1 (stereo not drawn) | . | . | 13% | . | . | .
SMILES | HP1b chromo inh | BAZ2B block | ALOX12 inh | Sfp inh | G9a block | JMJD2A Tudor inh
O=C(N/N=C/c1cccnc1)c1cc(O)c(O)c(O)c1 | ? | 45µM* | ? | 40µM* | 32µM* | 28µM*
COc1ccc(-c2cc(N3CCC(NC(=O)c4ccc5nc[nH]c5c4)CC3)n[nH]2)cc1 | . | . | 66% | . | . | .
COc1cc2nc3c(c([Si](C)(C)C(C)(C)C)c2cc1OC)Cn1c-3cccc1=O | . | . | . | 79µM* | . | .
CC(CC(=O)Nc1cccnc1)c1ccccc1 (stereo not drawn) | 16% | -9% | 2% | 13% | 4% | -9%
CC/C=C\CCCCCCCCCCOC(C)=O | . | . | 1%[176 µM] | . | . | .
CCCn1c(C(C)Nc2nc(-c3cccc(Br)c3)cs2)nc2ccccc21 (stereo not drawn) | 16% | -28% | -2% | -13% | ? | ?
O=C(O)c1cccc(S(=O)(=O)Nc2cc(F)ccc2OCC(F)(F)F)c1 | . | . | -5% | . | . | .
CNCC(=O)N1CCCC(c2nnc(CN3CCOCC3)n2C)C1 (stereo not drawn) | . | . | -17% | . | . | .
CCN(CC)c1ccc(N)cc1S(=O)(=O)Nc1ccccc1OC | 11µM* | ? | ? | 11µM* | 2.5µM* | ?
CC(=O)N1CCCc2cc(S(=O)(=O)N3CCCC(C(=O)N4CCN(c5cc(C)ccc5C)CC4)C3)ccc21 (stereo not drawn) | 19% | -31%[57.1 µM] | -11% | -9% | 2% | 4µM*
CCCOCc1cc(CN2CCN(c3cccc(Cl)c3)CC2)c(O)c2ncccc12 | 10% | 32µM* | -2% | . | -21%[59 µM] | 13µM*
CCOC(=O)c1ccc(OS(=O)(=O)c2ccccc2)c(OC)c1 | 69% | 65% | 2% | 14% | 5%[59 µM] | 89µM*
O=C(Nc1ccc(N2CCCC2)c(Cl)c1)c1ccc([N+](=O)[O-])cc1 | -3% | 3% | ? | -2% | -9%[59 µM] | -27%
Cc1ccc(N2CCN(S(=O)(=O)c3nnc(NC(=O)c4ccco4)s3)CC2)cc1 | 42% | -8% | 47% | -8% | 28µM* | -24%
Cc1cccc(N2CCN(C(=O)CN3C(=O)NC(C)(C4CC4)C3=O)CC2)c1C (stereo not drawn) | 17% | 12% | -18% | . | 56µM* | -16%
CC(C)(C)N1C(=O)Cc2c1nc(N)c1c(N)nc(N3CCCCC3CO)c(C#N)c21 (stereo not drawn) | ? | 40µM* | . | -12% | 7.9µM* | 50µM*
CC(C)(C)c1ccc(NC(=O)Nc2ccc(F)cc2)cc1 | -10% | 2% | ? | 14% | -8% | 35µM*
CC(=O)Nc1sc(N/N=C\c2ccccc2Cl)nc1-c1cccs1 | -3% | 15% | -28% | -15% | -22%[59 µM] | ?
COc1cccc(-c2nc(S(=O)(=O)c3ccccc3)c(NCc3ccccc3)o2)c1 | 22% | -23% | -10% | . | -42%[59 µM] | -18%
COc1cc(/C=N/N=C2/C(=O)Nc3ccccc32)ccc1O | -36% | ? | -25% | 2% | ? | ?
C=CCNc1oc(-c2ccc(COc3cccc(C)c3)o2)nc1C#N | . | . | 8% | . | . | .
Cc1cccc(OCC(=O)N(Cc2cccs2)C2CCS(=O)(=O)C2)c1C (stereo not drawn) | 24% | 13% | 1% | -7% | 50µM* | -12%
Cc1ccccc1NC(=O)CSc1nc(=O)n(CCN(C)C)c2c1CCC2 | . | . | -3% | . | . | .
O=C1CCn2nnc(CNc3cccc(C(F)(F)F)c3)c2CN1Cc1ccccc1 | . | . | -7%[176 µM] | . | . | .
